Compound activity (PubChem BioAssay)
An excerpt weighted towards active compounds, which were near 1.7% of everything screened.
RGS4 inhibitor: Inhibitors of Regulator of G Protein Signaling (RGS) 4: qHTS. Transcreener GDP fluorescence polarization, RGS4-accelerated GTP hydrolysis. Potency, µM (titrated, usually from 114 µM), actives largely listed as inhibitors. AID 504845, 2011. 0.039% of 390,000 active. Regulator of G-protein signaling 4 (Homo sapiens), P49798; also: nearly all actives have a fitted effect of over 75% in size
Target sequence (P49798 whole entry, looked up): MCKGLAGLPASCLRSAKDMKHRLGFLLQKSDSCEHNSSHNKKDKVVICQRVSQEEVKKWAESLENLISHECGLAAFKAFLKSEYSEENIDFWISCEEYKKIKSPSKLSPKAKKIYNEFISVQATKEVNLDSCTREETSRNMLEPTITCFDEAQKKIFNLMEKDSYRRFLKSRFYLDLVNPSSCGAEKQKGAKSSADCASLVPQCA
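MLSMR compounds (23 nl, pin-transferred) preincubated 10 min at room temperature with a 500nM (2x) first reagent, then RGS4 at 900nM (2x) plus Transcreener GDP mix added; fluorescence polarization (620/688 nm) read before and after 90 min at 30 °C.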
PTHR1 agonist: qHTS for PTHR1 Agonists: Primary Screen; Parathyroid hormone/parathyroid hormone-related peptide receptor (Homo sapiens), Q03431; HEK293 GP2 PTHR1 cells, GloSensor cAMP luminescence, 1 h; Potency, µM (series often up to 115 µM), most hits filed as activators; 0.075% of 410,000 active; also: nearly all actives have a fitted effect of over 55% in size
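HEK-293-derived GP2 cells expressing PTHR1 and a GloSensor cAMP reporter, 3,000/well, plated overnight, given luciferin plus IBMX (each 0.5 mM as added) for 1 h at 37 °C, then compound for 1 h at 37 °C. Luminescence was read after 15 min at room temperature.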
GLP1R ag: qHTS of GLP-1 Receptor Agonists. 0.007% of 380,000 active. Glucagon-like peptide 1 receptor (Homo sapiens), P43220. HEK293 GLP-1R CRE-luciferase, luminescence, 4-6 h; cells express a hypersensitive GLP-1R form. AID 624172, 2012. Potency, µM (highest dose often 45.6 µM), most hits filed as activators
Target sequence (P43220 whole entry, looked up): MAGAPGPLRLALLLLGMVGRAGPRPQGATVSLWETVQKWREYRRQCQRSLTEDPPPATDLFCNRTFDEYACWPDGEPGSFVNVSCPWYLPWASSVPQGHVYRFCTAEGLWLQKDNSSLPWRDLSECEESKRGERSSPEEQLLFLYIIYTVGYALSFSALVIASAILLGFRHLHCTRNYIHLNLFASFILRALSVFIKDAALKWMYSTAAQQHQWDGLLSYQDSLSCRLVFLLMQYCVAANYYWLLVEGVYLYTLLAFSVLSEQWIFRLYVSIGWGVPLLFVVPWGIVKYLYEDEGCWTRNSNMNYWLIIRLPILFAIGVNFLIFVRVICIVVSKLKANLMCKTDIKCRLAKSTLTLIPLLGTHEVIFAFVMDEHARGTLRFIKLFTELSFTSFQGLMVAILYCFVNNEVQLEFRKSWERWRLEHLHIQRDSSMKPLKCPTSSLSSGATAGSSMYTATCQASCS
HEK293 tox: qHTS of GLP-1 Receptor Inverse Agonists: Cytotox Screen; HEK293 cAMP-luciferase reporter cells, luminescence, 24 h; Potency, µM (highest dose often 38.3 µM), most hits filed as inhibitors; 0.13% of 410,000 active;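 also: loss of luciferase light is scored as toxicity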
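Cells in DMEM/10% Nu serum/1% pen-strep, 1536-well format. Pre-incubated 12 h, dosed with 23 nL compound, incubated a further 24 h. Luciferase detection, 12 min at room temp, luminescence.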
GLP1R inv ag: qHTS of GLP-1 Receptor Inverse Agonists (Inhibition Mode) | Glucagon-like peptide 1 receptor (Homo sapiens), P43220 | HEK293 GLP-1R CRE-luciferase, luminescence, 24 h; GLP-1R form is constitutively active | Potency, µM (doses to about 38.3 µM), hits mostly inhibitors | 1.6% of 410,000 active | AID 624417, 2012; also: nearly all actives have a fitted effect of over 55% in size
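HEK293 cells stably co-expressing constitutively active GLP-1R and a cAMP-responsive luciferase reporter were seeded in DMEM with 10% Nu serum, given compounds after 12 h, and incubated 24 h at 37 deg C. Luminescence was then read.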
Numbers stand for hits; - = inactive; ? = inconclusive; . = no result given; ! = not confirmed by another sample; [ ] = dose if it differs, or a comment. Calls follow the shape of the dose curve; as a rule, active = well fitted curve in the direction sought with a large enough effect; inconclusive = small, poorly fitted or top-dose-only effect, or another doubt; inactive = no such curve, though single readings can be large; an effect the other way counts as inactive or inconclusive.

SMILES	RGS4 inhibitor	PTHR1 agonist	GLP1R ag	HEK293 tox	GLP1R inv ag
COc1ccc(N(CC(=O)N2CCN(c3ccc(Cl)cc3)CC2)S(=O)(=O)c2c(C)n[nH]c2C)cc1	-	-	-	-	11µM
CCN(CC)C(=S)SSC(=S)N(CC)CC	1.06µM!	-	-	-	-
COC(=O)[C@@H]1C[C@]2(OC(=O)c3ccccc3)C=CC(=O)C[C@@H]2N1C(=O)OCc1ccccc1	-	-	-	-	7.1µM
O=C(C1=C[C@@H](c2ccc(C(F)(F)F)cc2)C[C@@H](OCc2ccc(CO)cc2)O1)N1CCN(Cc2ccc3c(c2)OCO3)CC1	-	-	-	-	-
CN1CCN(c2ccc(NC(=O)CSc3nnnn3-c3ccccc3F)cc2)CC1	-	-	-	-	2.8µM
Cc1cc(CC(C)C)n(-c2nc3ccccc3c(=O)n2OCc2ccccc2)n1	-	-	-	-	7.08µM
CCN(Cc1ccc(C#CCCO)cc1)CC1CCCN(CCc2cccc(F)c2)C1 (stereo not given)	-	-	-	-	10µM
C=CCNC(=O)c1ccc(C2SCC(=O)N2Cc2ccccc2)cc1 (stereo not given)	-	-	-	-	-
CCC(NC(=O)CNC(=O)c1ccc2c(c1)OCO2)c1ccc(Br)cc1 (stereo not given)	-	-	-	-	13µM
O=c1c2sc(-c3ccccc3)cc2nc2n1CCCCC2	-	-	-	-	?
COc1ccccc1N1CCN(S(=O)(=O)c2cc(-c3cc(C)no3)ccc2C)CC1	-	-	.	-	-
CCCNC(=O)C1CCN(Cc2cc3ccccc3n2Cc2ccccc2)CC1	-	-	.	-	?
CCc1nnc(NC(=O)c2cc(=O)c3cc(C)ccc3o2)s1	-	-	.	-	-
Oc1ccccc1/C=N/NC(=S)NC1CC2CC1C1C=CCC21 (stereo not given)	-	-	-	4.47µM	?
O=C(CCCn1c(=O)c2cccn2c2ccccc21)NCCc1ccc(Cl)cc1	-	-	.	-	-
Cc1cc(C)c2sc(N(CCCN(C)C)C(=O)CN3C(=O)c4ccccc4C3=O)nc2c1	-[11.4 µM]	-	-	?	?
Cc1ccc(CN2CCc3c(OCc4ccc(F)cc4)cccc3C2=O)cc1	-	-	-	-	4.47µM
CN1CCC(N(Cc2cccs2)c2ccccc2)CC1	.	.	-	.	.
O=C(CSc1n[nH]c(-c2ccccn2)n1)Nc1ccccc1F	-	-	-	?	11µM
Cc1ccc(-c2cc(C(F)(F)F)nc(SCC(=O)c3cccc([N+](=O)[O-])c3)n2)cc1	-	-	-	-	5.62µM
COc1ccc(-c2csc(C(C)(O)c3cccc(F)c3)n2)cn1 (stereo not given)	.	-	-	-	?
C[C@H](c1ccccc1)N1C[C@@H](COCc2ccccc2)Oc2cc(N3CC[C@@H](O)C3)ccc2S1(=O)=O	.	-	-	-	?
Cc1ccccc1C(=O)NC(=S)Nc1ccc(S(=O)(=O)N(C)c2ccccc2)cc1	-[11.4 µM]	-	-	-	8.9µM
CCCCCCN1C2=NCCN2c2ccccc21	-	-	-	-	-
O=C(Nc1nc2c(s1)CCCC2)c1ccc(S(=O)(=O)N2CCCc3ccccc32)cc1	-	-	-	-	3.98µM
SMILES	RGS4 inhibitor	PTHR1 agonist	GLP1R ag	HEK293 tox	GLP1R inv ag
Cc1ccc(-c2cc(C(=O)Nc3ccc(S(=O)(=O)N4CC(C)OC(C)C4)cc3)[nH]n2)c(O)c1 (stereo not given)	-	-	-	-	1.12µM
CN(C)C=NC(=O)c1[nH]c2ccc(Cl)cc2c1-c1ccccc1	-	-	-	?	11.2µM
O=S(=O)(c1ccccc1)c1nc(-c2ccco2)oc1NCCN1CCOCC1	-	-	-	-	-
O=C(Nc1cccc(C(F)(F)F)c1)c1cccnc1NCCc1ccccc1	-	-	-	?	3.5µM
Cc1c(Cl)cccc1NC(=O)N1CCCN(c2nc(-c3ccccc3)ns2)CC1	-	-	-	-	5µM
COC(=O)c1c(SC)nc2ccccc2c1OCc1ccccc1C	-	-	.	-	?
Cc1cc(C)c(CN2CCN(CCCn3cnc(C(=O)Nc4ccc(C)c(C)c4)n3)CC2)c(C)c1	-	-	-	?	13µM
Cc1ccc(S(=O)(=O)N2C[C@H]3N(C(=O)OC(C)C)N(C(=O)OC(C)C)C[C@H](OC(=O)NCC4CCCCC4)[C@@]3(O)C2)cc1	.	-	-	?	4.47µM
CCN(CC)S(=O)(=O)c1ccc2c(c1)nc(CCC(=O)O)n2CC	-	-	-	-	-
CCOC(=O)c1c(NC(=O)CSc2cn(CCNC(=O)c3ccc(OC)cc3)c3ccccc23)sc2c1CCC2	-	-	-	-	?
Cc1ccc(NS(=O)(=O)c2ccccc2)c([N+](=O)[O-])c1	-	-	-	-	-
C[C@H](CO)N1C[C@H](C)[C@H](CN(C)Cc2ccccc2)Oc2c(NC(=O)Nc3ccc(F)cc3)cccc2C1=O	-	-	-	-	-
COc1ccc(/C=C2\SC(=S)N(CCCC(=O)N3CCCCC3CCO)C2=O)cc1 (stereo not given)	-	-	-	?	10µM
O=C(Nc1ccccc1N1CCOCC1)[C@@H]1O[C@H](CO)[C@H](O)[C@H](O)[C@H]1O	.	-	-	-	-
Nc1ccn(C2CO[C@H](CO)O2)c(=O)n1 (stereo not given in full)	.	.	-	.	.
CCC(NC(=O)C1CCCC1)c1ccccc1 (stereo not given)	-	-	-	-	-
COc1ccccc1NC(=O)Cc1csc(NC(=S)Nc2ccc(C)cc2)n1	-	-	-	3.16µM	-
OC(c1ccccc1)(c1ccccc1)C1CCN(CCCOc2ccc3c(c2)CCCC3)CC1	.	-	-	?	7.9µM
COc1ccc(NC(=O)CCS(=O)(=O)c2ccccc2Cl)cc1S(=O)(=O)Nc1ccc(Cl)cc1	-	-	-	-	6.31µM
COc1ccc(/C=N/OCC(=O)NC(c2ccccc2)c2ccccc2)c(OC)c1	-	-	-	-	8.91µM
COc1ccc(-c2ccc(NC(=O)c3ccco3)cc2)nn1	-	-	-	-	7.1µM
Cc1ccc(C(C)C)c(OCC(=O)Nc2ccc3c(c2)nc(CCN2CCCCC2)n3C)c1	-	-	-	-	8.9µM
CC(=O)N1CCN(CC(=O)Nc2ccccc2C(=O)Nc2ccccc2)CC1	-	-	-	-	-
O=C(Nc1cccc(-c2ccc(N3CCCCC3)nn2)c1)C(F)(F)F	-	-	-	-	?
COc1ccc(NC(=O)c2nc(SC)ncc2Cl)cc1	-[11.4 µM]	-	-	-	-
